Measured values as given in the supplement of paper PMC6555819.

Assays:
Assay in all cases: PBM binding z-score (relative to random genomic background probes); higher = stronger binding; sequences stand for … in GC…GCGATTGACAGCGTAGAATGAAGG
[1] = test system: FXR:RXRa (NR concentration 270 nM, RXRa partner concentration 90 nM)
Summary of the method: (§1)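 Each nuclear receptor dimer, without ligand, was incubated for 1 h on custom Agilent 4×180K protein-binding microarrays. Binding was detected with antibodies against each partner (one per run), and scanned fluorescence was regression-normalized. The binding z-scores are referenced to random human genomic background probes.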

[2] = test system: LXRa:RXRa (NR concentration 270 nM, RXRa partner concentration 90 nM)
Summary of the method: as §1

[3] = test system: LXRa homodimer (NR concentration 270 nM)
Summary of the method: as §1

[4] = test system: LXRb:RXRa (NR concentration 270 nM, RXRa partner concentration 90 nM)
Summary of the method: as §1

[5] = test system: LXRb homodimer (NR concentration 270 nM)
Summary of the method: as §1

[6] = test system: PPARa:RXRa (NR concentration 270 nM, RXRa partner concentration 90 nM)
Summary of the method: as §1

[7] = test system: PPARg:RXRa (NR concentration 180 nM, RXRa partner concentration 90 nM)
Summary of the method: as §1

[8] = test system: PPARg:RXRa 270nM:90nM, anti-RXR (NR concentration 270 nM, RXRa partner concentration 90 nM)
Summary of the method: as §1

[9] = test system: PPARg:RXRa 30nM:10nM, anti-RXR (NR concentration 30 nM, RXRa partner concentration 10 nM)
Summary of the method: as §1

[10] = test system: PPARg:RXRa 90nM:30nM, anti-RXR (NR concentration 90 nM, RXRa partner concentration 30 nM)
Summary of the method: as §1

[11] = test system: PPARg:RXRa DBDmut IVT, anti-RXR (DBD mutation: RXRa K156A/R161A, NR concentration 270 nM, RXRa partner concentration 90 nM)
Summary of the method: as §1

[12] = test system: PPARg:RXRa IVT, anti-PPARg (NR concentration 270 nM, RXRa partner concentration 90 nM)
Summary of the method: as §1

[13] = test system: PPARg DBDmut:RXRa IVT, anti-PPARg (DBD mutation: PPARg1 K132A/R137A, NR concentration 270 nM, RXRa partner concentration 90 nM)
Summary of the method: as §1

[14] = test system: PPARg DBDmut IVT, anti-PPARg (DBD mutation: PPARg1 K132A/R137A, NR concentration 270 nM)
Summary of the method: as §1

[15] = test system: PPARg homodimer (NR concentration 180 nM)
Summary of the method: as §1

[16] = test system: PXR:RXRa (NR concentration 270 nM, RXRa partner concentration 90 nM)
Summary of the method: as §1

[17] = test system: PXR homodimer (NR concentration 270 nM)
Summary of the method: as §1

[18] = test system: RARa:RXR (NR concentration 270 nM, RXRa partner concentration 90 nM)
Summary of the method: as §1

[19] = test system: RARa homodimer (NR concentration 270 nM)
Summary of the method: as §1

[20] = test system: RARb:RXRa (NR concentration 270 nM, RXRa partner concentration 90 nM)
Summary of the method: as §1

| Sequence | PBM binding z-score [1] | PBM binding z-score [2] | PBM binding z-score [3] | PBM binding z-score [4] | PBM binding z-score [5] | PBM binding z-score [6] | PBM binding z-score [7] | PBM binding z-score [8] | PBM binding z-score [9] | PBM binding z-score [10] | PBM binding z-score [11] | PBM binding z-score [12] | PBM binding z-score [13] | PBM binding z-score [14] | PBM binding z-score [15] | PBM binding z-score [16] | PBM binding z-score [17] | PBM binding z-score [18] | PBM binding z-score [19] | PBM binding z-score [20] |
| --- | --- | --- | --- | --- | --- | --- | --- | --- | --- | --- | --- | --- | --- | --- | --- | --- | --- | --- | --- | --- |
| CCTTACGGGTCAAGGTTAAAGCACGGGTGGTACG | 5.62 | 3.83 | 0.272 | 3.14 | 0.0143 | 5.08 | 5.05 | 5.34 | 2.38 | 4.5 | 1.83 | 3.82 | 0.996 | 0.275 | 3.27 | 3.65 | 0.419 | 4.78 | 1.39 | 4.12 |
| TCGATTAGGTTAGTCGGGGCATTCAGCCAACATA | 0.428 | 0.421 | -0.073 | 0.839 | -0.164 | 0.801 | -0.279 | 1.29 | 2.61 | 1.79 | 2.2 | 0.996 | 0.0217 | -0.0761 | 0.302 | 0.39 | 0.0297 | 0.45 | -0.0114 | 0.705 |
| ATATGTAGGTTATCGGGTCATTTAGTTTGCGCAT | 3.57 | 3.18 | 2.41 | 3.28 | 1.19 | 4.9 | 7.59 | 6.1 | 3.69 | 5.91 | 7.62 | 7.25 | 1.55 | 1.71 | 3.3 | 3.33 | 4.87 | 3.6 | 1.47 | 2.56 |
| CGTCCAATGTCAGCAGGTCAGTGAAAGCGACGTG | 0.418 | 0.255 | -0.0257 | 0.392 | -0.161 | 1.22 | 0.115 | 0.0995 | -0.882 | -0.158 | 0.4 | 0.811 | -0.067 | -0.189 | 1.33 | 0.416 | -0.258 | 1.17 | 0.0652 | 2.6 |
| GGAACGTGGGCATTCGAGTTGATAGCATGGCGAT | -0.541 | -0.612 | -0.683 | -1.02 | -1.01 | -1.09 | 0.22 | -0.631 | -0.7 | -0.858 | -0.654 | -0.803 | -0.387 | -0.8 | -0.877 | -0.129 | -0.516 | -0.333 | -0.773 | -0.433 |
| TCATATAGGTAAATGCTAGGTTAAAGTCCGATCT | 1.18 | 1.82 | 1.14 | 1.05 | 0.0487 | 1.7 | 0.987 | 2.22 | 3.48 | 2.87 | 3.88 | 2.47 | 1.36 | 1.02 | 1.14 | 0.98 | 0.768 | 1.29 | 1.88 | 0.735 |
| TAGCCTAGGTCATGGGTCAGTATACCACGCGAAC | 5.1 | 4 | 0.898 | 3.62 | 0.339 | 4.77 | 6.78 | 5.95 | 3.9 | 6.14 | 1.91 | 4.28 | 1.25 | 0.834 | 2.55 | 2.92 | 0.237 | 4.22 | 0.889 | 4.1 |
| CCTAGCAGGCCAGGGTCACACAAGCATTTCGCTT | 2.57 | 2.38 | -0.252 | 2.77 | -0.795 | 4 | 2.01 | 2.57 | 0.18 | 1.59 | 0.592 | 1.47 | -0.955 | -1.08 | 1.19 | 3.43 | -0.631 | 4.06 | 0.145 | 2.9 |
| CAAACTATGTCAAGGTCAAAGTCGGTTTGTGCCA | 4.77 | 4.95 | 4.54 | 4.26 | 1.75 | 4.65 | 4.09 | 4.7 | 2.24 | 3.82 | 5.27 | 4.71 | 0.328 | 0.339 | 2.4 | 5 | 3.33 | 4.46 | 1.69 | 4.25 |
| TTACCAATGTGAAAGGTCGTTGATGCACGCCTTG | 1.7 | 2.12 | 0.874 | 1.91 | 0.227 | 3.26 | 4.36 | 5.96 | 3.68 | 6.14 | 0.0484 | 2.32 | 0.0698 | 0.235 | 1.33 | 2.76 | 0.663 | 3.27 | 0.219 | 1.74 |
| AGTCAAAGTTCACAAGGTAACGTAAGATTCAGCT | 6.12 | 5.7 | 3.55 | 3.65 | 1.1 | 4.75 | 6.96 | 6.42 | 3.67 | 5.78 | 0.681 | 3.67 | 1.19 | 0.956 | 3.05 | 4.78 | 2.84 | 4.51 | 2.08 | 4.82 |
| TCTTGTAGATCAACAAGAGGTTAAGAAAGATCGA | 0.445 | 2.13 | 0.311 | 1.41 | -0.334 | 1.96 | 0.437 | 1.19 | 2.15 | 1.59 | 1.35 | 0.865 | 0.785 | 0.787 | -0.0436 | 1.27 | 0.0734 | 1.63 | -0.225 | 0.99 |
| ACTTACGGGTCAACGAGTTTATAGCACGCGTATA | 6.09 | 4.46 | 1.02 | 4.03 | 0.714 | 5.4 | 5.37 | 5.02 | 2.4 | 4.12 | 3.67 | 3.98 | 1.94 | 1.27 | 1.4 | 5.9 | 9.25 | 4.24 | 0.513 | 4.14 |
| GCATATAGGTTATACAAGGTGAAAGTCCGATTGT | 2.85 | 6.15 | 1.21 | 3.08 | 0.203 | 2.94 | 2.19 | 2.63 | 0.843 | 1.98 | 4.93 | 4.04 | 0.859 | 0.875 | 1.26 | 2.26 | 0.302 | 2.49 | 0.937 | 1.6 |
